Measurements reported in PubChem BioAssay (EPA / NIEHS).
Calls of active or inactive are those of the source. Rule for the calls: active = hit-call score of the fitted dose curve at least 0.9, where 1 is the maximum; inactive = score below 0.9.

Columns and labels:
[1] = read-out: Fatty acid synthase (Homo sapiens) (UniProt P49327); assay: LTEA_HepaRG_FASN: Life Technologies and Expression Analysis (LTEA) Assay for Fatty Acid Synthase (FASN) using HepaRG (AID 2283448); conditions: mRNA level, 48 h; actives raise or lower the signal;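 for AC50: differentiated human HepaRG liver cells in serum-free induction medium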
Outline: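 FASN expression changes, up or down relative to 0.5% DMSO, were measured by qRT-PCR in human HepaRG cells after 48 h treatment with chemicals at eight concentrations (half-log steps from 100 uM).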

[2] = read-out: Cyclin Dependent Kinase Inhibitor 1A (CDKN1A), CDKN1A (gene 1026); assay: LTEA_HepaRG_CDKN1A: Life Technologies and Expression Analysis (LTEA) Assay for Cyclin Dependent Kinase Inhibitor 1A (CDKN1A) using HepaRG (AID 2283450); conditions: mRNA level, 48 h; actives raise or lower the signal
Outline: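 Expression quantified by Fluidigm qRT-PCR with ACTB, GAPDH and POLR2A normalization, fitted bidirectionally against 0.5% DMSO. Cells: HepaRG, plated 48 h then treated 48 h in serum-free induction medium, top concentration 100 uM with half-log dilutions.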

[3] = read-out: Cyclin D1 (CCND1), CCND1 (gene 595); assay: LTEA_HepaRG_CCND1: Life Technologies and Expression Analysis (LTEA) Assay for Cyclin D1 (CCND1) using HepaRG (AID 2283451); conditions: mRNA level, 48 h; actives raise or lower the signal
Outline: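 Expression of CCND1 was quantified by qRT-PCR on Fluidigm arrays using ACTB, GAPDH and POLR2A as reference genes. HepaRG cultures, plated 48 h beforehand, were dosed for 48 h at up to 100 uM (half-log, 8 points) in 0.5% DMSO.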

[4] = read-out: catalase (CAT), CAT (gene 847); assay: LTEA_HepaRG_CAT: Life Technologies and Expression Analysis (LTEA) Assay for catalase (CAT) using HepaRG (AID 2283452); conditions: mRNA level, 48 h; actives raise or lower the signal
Outline: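 Expression of CAT was quantified by TaqMan qRT-PCR with ACTB/GAPDH/POLR2A normalization after 48 h chemical exposure of HepaRG. Eight-point half-log series, top 100 uM, in 0.5% DMSO; gain or loss fitted against vehicle.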

[5] = read-out: Cytochrome P450 (CYP1A1), CYP1A1 (gene 1543); assay: LTEA_HepaRG_CYP1A1: Life Technologies and Expression Analysis (LTEA) Assay for Cytochrome P450 (CYP1A1) using HepaRG (AID 2283454); conditions: mRNA level, 48 h; actives raise or lower the signal
Outline: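 CYP1A1 transcript levels measured by Fluidigm qRT-PCR against three housekeeping genes, 48 h after chemical dosing of human HepaRG cells (highest concentration 100 uM, half-log steps, 0.5% DMSO vehicle). Gain or loss of signal fitted relative to DMSO.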

[6] = read-out: CFLAR gene, CFLAR (gene 8837); assay: LTEA_HepaRG_CFLAR: Life Technologies and Expression Analysis (LTEA) Assay for CFLAR gene using HepaRG (AID 2283455); conditions: mRNA level, 48 h; actives raise or lower the signal
Outline: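 HepaRG, 48 h exposure, 8-pt conc-response (100 uM top, half-log), 0.5% DMSO vehicle, duplicates. CFLAR expression by qRT-PCR; ACTB/GAPDH/POLR2A normalization; gain or loss fit vs DMSO baseline.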

[7] = read-out: growth arrest and DNA damage 45 (GADD45A), GADD45A (gene 1647); assay: LTEA_HepaRG_GADD45A: Life Technologies and Expression Analysis (LTEA) Assay for growth arrest and DNA damage 45 (GADD45A) using HepaRG (AID 2283458); conditions: mRNA level, 48 h; actives raise or lower the signal
Outline: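 Cells plated and cultured 48 h, switched to serum-free induction medium, then dosed for 48 h (100 uM top, half-log dilutions, 0.5% DMSO). RNA was isolated and transcript measured by Fluidigm qRT-PCR.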

[8] = read-out: Forkhead box O3 (FOXO3), FOXO3 (gene 2309); assay: LTEA_HepaRG_FOXO3: Life Technologies and Expression Analysis (LTEA) Assay for Forkhead box O3 (FOXO3) using HepaRG (AID 2283459); conditions: mRNA level, 48 h; actives raise or lower the signal
Outline: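 HepaRG, 48 h post-dose; 8 conc., half-log from 100 uM, 0.5% DMSO, duplicates; serum-free induction medium. Readout: FOXO3 mRNA, TaqMan qRT-PCR, housekeeping-normalized. Bidirectional curve fit vs DMSO baseline.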

[9] = read-out: ABC Transporter (ABCB1), ABCB1 (gene 5243); assay: LTEA_HepaRG_ABCB1: Life Technologies and Expression Analysis (LTEA) Assay for ABC Transporter (ABCB1) using HepaRG (AID 2283460); conditions: mRNA level, 48 h; actives raise or lower the signal
Outline: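 Expression of ABCB1 was quantified by qRT-PCR against three housekeeping genes after human HepaRG cultures received test chemicals for 48 hours. Concentrations spanned eight half-log steps topping at 100 uM in 0.5% DMSO; gain or loss of signal was fitted relative to vehicle.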

[10] = read-out: ABC Transporter (ABCC3), ABCC3 (gene 8714); assay: LTEA_HepaRG_ABCC3: Life Technologies and Expression Analysis (LTEA) Assay for ABC Transporter (ABCC3) using HepaRG (AID 2283462); conditions: mRNA level, 48 h; actives raise or lower the signal
Outline: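 Transcript level by TaqMan qRT-PCR, normalised to three housekeeping genes, fitted in both directions relative to vehicle. Chemicals tested in duplicate at eight half-log concentrations up to 100 uM for 48 h on HepaRG cells (0.5% DMSO).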

[11] = read-out: ABC Transporter (ABCC2), ABCC2 (gene 1244); assay: LTEA_HepaRG_ABCC2: Life Technologies and Expression Analysis (LTEA) Assay for ABC Transporter (ABCC2) using HepaRG (AID 2283464); conditions: mRNA level, 48 h; actives raise or lower the signal
Outline: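 Endpoint is ABCC2 transcript level from qRT-PCR, normalized to three housekeeping genes and fitted bidirectionally relative to DMSO. Human HepaRG cells received test chemical for 48 h at up to 100 uM (8 points, half-log steps, 0.5% DMSO), duplicate wells.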

[12] = read-out: Cyclin D2 (CCND2), CCND2 (gene 894); assay: LTEA_HepaRG_CCND2: Life Technologies and Expression Analysis (LTEA) Assay for Cyclin D2 (CCND2) using HepaRG (AID 2283449); conditions: mRNA level, 48 h; actives raise or lower the signal
Outline: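 Read-out is CCND2 mRNA level measured by qRT-PCR in human HepaRG liver cells and normalised to three housekeeping genes. Chemicals were applied for 48 h at up to 100 uM, with gain or loss fitted relative to 0.5% DMSO.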

[13] = read-out: flavin-containing dimethylaniline monooxygenases 3 (FMO3), FMO3 (gene 2328); assay: LTEA_HepaRG_FMO3: Life Technologies and Expression Analysis (LTEA) Assay for flavin-containing dimethylaniline monooxygenases 3 (FMO3) using HepaRG (AID 2283453); conditions: mRNA level, 48 h; actives raise or lower the signal
Outline: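 Differentiated HepaRG cells in serum-free induction medium, exposed 48 h in duplicate to 8 half-log concentrations up to 100 uM in 0.5% DMSO. FMO3 mRNA by qRT-PCR, normalized to ACTB, GAPDH, POLR2A; bidirectional fit vs DMSO.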

[14] = read-out: Forkhead box O1 (FOXO1), FOXO1 (gene 2308); assay: LTEA_HepaRG_FOXO1: Life Technologies and Expression Analysis (LTEA) Assay for Forkhead box O1 (FOXO1) using HepaRG (AID 2283456); conditions: mRNA level, 48 h; actives raise or lower the signal
Outline: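 Readout is FOXO1 transcript level by multiplexed qRT-PCR against three housekeeping genes, curve-fitted in both directions relative to 0.5% DMSO vehicle. Human HepaRG cultures received chemicals for 48 h, up to 100 uM in half-log steps.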

[15] = CEETOX_H295R_CORTISOL: CeeTox H295R High-throughput Steroidogenesis Assay for Cortisol (AID 2283438); conditions: actives raise or lower the signal
Outline: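 Forskolin 10 uM 48 h prestim → test cmpd in DMSO (0.1% final) 48 h → medium MTBE-extracted → LC-MS/MS cortisol vs 7-pt std curve. Gain/loss of signal fitted vs DMSO. MTT viability in same wells.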

[16] = CEETOX_H295R_DOC: CeeTox H295R High-throughput Steroidogenesis Assay for DOC (AID 2283439); conditions: actives raise or lower the signal
Outline: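 Readout: 11-deoxycorticosterone in culture medium by reverse-phase C18 HPLC with ESI+ tandem MS after MTBE extraction. Cells: H295R, forskolin-primed (10 uM, 48 h), chemical-treated 48 h; DMSO 0.1% final. Activity fitted bidirectionally versus DMSO.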

[17] = CEETOX_H295R_PROG: CeeTox H295R High-throughput Steroidogenesis Assay for Progesterone (PROG) (AID 2283442); conditions: actives raise or lower the signal;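 for AC50: human H295R adrenal cells primed with 10 µM forskolin before dosing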
Outline: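 Progesterone secreted by human H295R cells was measured by LC-MS/MS following 48 h chemical exposure at 0.1% DMSO, preceded by 48 h forskolin (10 uM) stimulation. Same-well MTT viability; cytotoxic concentrations diluted 10- or 100-fold and retested.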

[18] = CEETOX_H295R_TESTO: CeeTox H295R High-throughput Steroidogenesis Assay for Testosterone (TESTO) (AID 2283457); conditions: actives raise or lower the signal
Outline: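 Testosterone secreted into the medium over 48 h by H295R cells (maximum passage 10) was quantified by LC-MS/MS after MTBE extraction. Fitted in both directions against DMSO, with concentrations diluted until MTT viability was ≥70%.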

[19] = CEETOX_H295R_ESTRADIOL: CeeTox H295R High-throughput Steroidogenesis Assay for Estradiol (AID 2283440); conditions: actives raise or lower the signal;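 note: estradiol secreted into medium quantified by LC-MS/MS after dansyl derivatisation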
Outline: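 Estradiol in spent medium measured by LC-MS/MS after dansyl chloride derivatisation. Forskolin-primed (10 uM, 48 h) human adrenal H295R cells received test chemical 48 h at 0.1% DMSO; concentrations lowered until MTT viability >/=70%.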

[20] = CEETOX_H295R_ESTRONE: CeeTox H295R High-throughput Steroidogenesis Assay for Estrone (AID 2283441); conditions: actives raise or lower the signal;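 note: estrone secreted into medium measured by LC-MS/MS after dansyl derivatization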
Outline: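 H295R cells prestimulated 48 h with 10 uM forskolin, then exposed 48 h to chemicals in 0.1% DMSO final; estrone in medium extracted with MTBE, dansyl-derivatized, quantified by HPLC-MS/MS; bidirectional fitting versus DMSO, viability by MTT.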

Measured: AC50

Fatty acid synthase (Homo sapiens), sequence (P49327 whole entry, looked up): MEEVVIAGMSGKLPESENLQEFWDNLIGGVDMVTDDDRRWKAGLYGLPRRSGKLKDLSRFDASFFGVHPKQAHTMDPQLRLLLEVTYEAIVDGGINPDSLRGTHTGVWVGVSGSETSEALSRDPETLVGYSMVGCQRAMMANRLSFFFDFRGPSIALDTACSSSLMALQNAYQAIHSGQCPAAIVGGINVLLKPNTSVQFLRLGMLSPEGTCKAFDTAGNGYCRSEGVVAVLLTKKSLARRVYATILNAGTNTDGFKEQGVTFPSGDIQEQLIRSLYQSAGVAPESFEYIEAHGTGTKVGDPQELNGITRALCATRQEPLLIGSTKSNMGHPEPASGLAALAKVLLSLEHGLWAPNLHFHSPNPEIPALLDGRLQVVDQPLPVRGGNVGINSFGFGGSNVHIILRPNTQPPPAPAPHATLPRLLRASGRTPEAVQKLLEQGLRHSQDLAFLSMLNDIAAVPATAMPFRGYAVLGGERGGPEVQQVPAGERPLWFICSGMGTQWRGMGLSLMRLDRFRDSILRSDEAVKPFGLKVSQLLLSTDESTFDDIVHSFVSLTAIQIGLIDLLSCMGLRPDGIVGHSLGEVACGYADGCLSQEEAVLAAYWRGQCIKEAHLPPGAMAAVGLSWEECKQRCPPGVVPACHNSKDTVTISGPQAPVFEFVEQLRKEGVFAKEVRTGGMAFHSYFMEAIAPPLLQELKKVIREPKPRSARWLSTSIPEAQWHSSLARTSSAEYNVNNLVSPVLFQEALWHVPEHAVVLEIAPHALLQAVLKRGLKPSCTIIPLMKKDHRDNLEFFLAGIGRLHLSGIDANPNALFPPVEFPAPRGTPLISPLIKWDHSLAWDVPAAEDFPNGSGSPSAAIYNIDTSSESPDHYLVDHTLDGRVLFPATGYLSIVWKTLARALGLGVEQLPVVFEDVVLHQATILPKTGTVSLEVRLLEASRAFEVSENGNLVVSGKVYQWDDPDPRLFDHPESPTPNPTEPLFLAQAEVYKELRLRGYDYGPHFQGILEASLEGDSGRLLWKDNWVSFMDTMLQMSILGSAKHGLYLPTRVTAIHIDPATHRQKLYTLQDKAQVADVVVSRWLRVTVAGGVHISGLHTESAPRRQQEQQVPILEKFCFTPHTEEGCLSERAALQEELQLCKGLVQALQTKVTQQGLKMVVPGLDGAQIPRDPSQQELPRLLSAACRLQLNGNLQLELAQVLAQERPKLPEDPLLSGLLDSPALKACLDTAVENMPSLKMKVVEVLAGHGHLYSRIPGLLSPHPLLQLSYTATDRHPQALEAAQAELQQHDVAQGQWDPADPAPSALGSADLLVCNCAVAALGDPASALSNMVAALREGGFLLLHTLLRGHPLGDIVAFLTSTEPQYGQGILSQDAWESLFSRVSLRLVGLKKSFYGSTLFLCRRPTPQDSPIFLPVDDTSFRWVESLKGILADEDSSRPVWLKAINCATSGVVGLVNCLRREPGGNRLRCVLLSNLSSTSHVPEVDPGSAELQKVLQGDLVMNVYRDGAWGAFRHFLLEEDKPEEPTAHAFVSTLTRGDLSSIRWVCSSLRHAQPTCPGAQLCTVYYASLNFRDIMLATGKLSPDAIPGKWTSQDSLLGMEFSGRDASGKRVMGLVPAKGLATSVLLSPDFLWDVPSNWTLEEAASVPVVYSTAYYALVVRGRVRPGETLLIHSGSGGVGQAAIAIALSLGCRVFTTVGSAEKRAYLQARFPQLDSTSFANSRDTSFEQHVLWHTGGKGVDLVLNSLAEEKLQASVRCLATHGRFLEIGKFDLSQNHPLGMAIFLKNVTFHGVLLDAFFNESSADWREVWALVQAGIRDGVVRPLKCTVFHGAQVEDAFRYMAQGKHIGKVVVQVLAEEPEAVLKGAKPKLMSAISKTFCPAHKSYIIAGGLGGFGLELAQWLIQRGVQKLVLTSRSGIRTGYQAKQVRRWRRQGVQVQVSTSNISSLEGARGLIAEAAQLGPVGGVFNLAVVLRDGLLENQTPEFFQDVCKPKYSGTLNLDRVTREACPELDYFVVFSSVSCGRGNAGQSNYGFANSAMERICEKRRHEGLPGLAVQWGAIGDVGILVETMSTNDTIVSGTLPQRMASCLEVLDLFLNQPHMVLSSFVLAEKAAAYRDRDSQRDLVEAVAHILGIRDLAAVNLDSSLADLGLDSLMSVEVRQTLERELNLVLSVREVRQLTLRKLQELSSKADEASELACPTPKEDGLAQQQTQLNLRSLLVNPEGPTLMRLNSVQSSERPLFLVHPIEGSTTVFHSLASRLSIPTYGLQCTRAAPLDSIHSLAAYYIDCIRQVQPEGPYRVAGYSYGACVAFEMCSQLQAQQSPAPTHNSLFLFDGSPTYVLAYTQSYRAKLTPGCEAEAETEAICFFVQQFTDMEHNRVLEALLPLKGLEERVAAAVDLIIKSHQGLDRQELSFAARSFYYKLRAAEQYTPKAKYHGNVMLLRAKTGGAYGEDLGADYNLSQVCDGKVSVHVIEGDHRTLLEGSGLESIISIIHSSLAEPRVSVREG

CCCCC(CC)C(=O)O (centres undefined)
inactive: [1] | [2] | [3] | [4] | [6] | [7] | [8] | [9] | [10] | [11]
active: [5] 50 µM

OCC(CO)(CBr)CBr
inactive: [1] | [12] | [2] | [3] | [4] | [13] | [5] | [6] | [14] | [7] | [8] | [9] | [10] | [11]

c1cc[nH]c1
inactive: [15] | [16] | [17] | [18]

CN(Cc1cnc2nc(N)nc(N)c2n1)c1ccc(C(=O)N[C@@H](CCC(=O)O)C(=O)O)cc1
inactive: [12] | [2] | [3] | [4] | [13] | [5] | [6] | [14] | [7] | [8] | [9] | [10] | [11]
active: [1] 3.33 µM

O=C(NCc1ncc(C(F)(F)F)cc1Cl)c1c(Cl)cccc1Cl
inactive: [15] | [16] | [19] | [20] | [18]
active: [17] 7.48 µM

CC(=O)Nc1ccc(O)cc1
inactive: [1] | [12] | [2] | [3] | [4] | [13] | [6] | [14] | [7] | [8] | [9] | [10] | [11]
active: [5] 50 µM

COc1cc([N+](=O)[O-])ccc1N
active: [16] 23.8 µM | [17] 24.2 µM
inactive: [15] | [19] | [20] | [18]
